Assay results from PubChem BioAssay (NCI).
Where “and” joins values, the source holds several entries; their conditions need not be identical. Equal values may be shown once. About 83,000 compounds went through this panel and 20% of them were active in at least one assay; those are over-represented in the sample as a whole.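 Step 1: grow cells in 96-well plates. Step 2: add test compound at a single concentration. Step 3: incubate 48 h. Step 4: record percent growth.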 Calls of active or inactive are those of the source. How the source made its calls: active means growth percent below 10; inactive means the rest.

Assays:
Experiment in all cases: NCI-60 one-dose screen, 48 h (100 = growth as untreated, 0 = no growth, -100 = all killed)
Details in all cases: 10 µM unless noted
[1] = tested on: DU-145 prostate
[2] = tested on: K-562 leukemia
[3] = tested on: MALME-3M melanoma
[4] = tested on: MDA-MB-231 breast
[5] = tested on: RXF 393 renal
[6] = tested on: SF-268 CNS
[7] = tested on: SF-295 CNS
[8] = tested on: SF-539 CNS
[9] = tested on: UACC-257 melanoma
[10] = tested on: M14 melanoma
[11] = tested on: HCT-15 colon
[12] = tested on: HT29 colon
[13] = tested on: SNB-75 CNS
[14] = tested on: SNB-19 CNS
[15] = tested on: U251 CNS
[16] = tested on: PC-3 prostate
[17] = tested on: SK-MEL-5 melanoma
[18] = tested on: UACC-62 melanoma
[19] = tested on: LOX IMVI melanoma
[20] = tested on: SK-MEL-28 melanoma

Row | Compound | growth [1] | growth [2] | growth [3] | growth [4] | growth [5] | growth [6] | growth [7] | growth [8] | growth [9] | growth [10] | growth [11] | growth [12] | growth [13] | growth [14] | growth [15] | growth [16] | growth [17] | growth [18] | growth [19] | growth [20]
1 | Nc1ncnc2c1ncn2C1CC(O)C(CO)O1 (stereo not given) | 125% (inactive) and 118% (inactive) | 116% (inactive) and 96.6% (inactive) | 220% (inactive) and 110% (inactive) | 112% (inactive) and 119% (inactive) | 109% (inactive) | 116% (inactive) and 107% (inactive) | 82.6% (inactive) and 95% (inactive) | 89.6% (inactive) and 121% (inactive) | 102% (inactive) | 113% (inactive) and 103% (inactive) | 107% (inactive) and 111% (inactive) | 109% (inactive) and 115% (inactive) | 89.7% (inactive) and 92.9% (inactive) | 107% (inactive) and 103% (inactive) | 102% (inactive) and 100% (inactive) | 110% (inactive) and 102% (inactive) | 115% (inactive) and 108% (inactive) | 104% (inactive) and 105% (inactive) | 103% (inactive) and 105% (inactive) | 123% (inactive) and 115% (inactive)
2 | O=C1C2=C(C(=O)c3ccccc31)C(O)(S(=O)(=O)O)C(O)(S(=O)(=O)O)C1N=CC=CC21 (stereo not given) | 64.2% (inactive) and 48% (inactive) | 13.5% (inactive) and 40% (inactive) | 73% (inactive) and 62.1% (inactive) | 58.3% (inactive) and 47.6% (inactive) | 76.7% (inactive) and 58.1% (inactive) | 52.2% (inactive) and 36.5% (inactive) | 6.52% (active) and 15.4% (inactive) | 25.4% (inactive) and 20.8% (inactive) | 71.4% (inactive) and 35.3% (inactive) | 42.9% (inactive) | 32.3% (inactive) and 38.7% (inactive) | 46.6% (inactive) and 21.4% (inactive) | 61.1% (inactive) and 35.1% (inactive) | 43.8% (inactive) and 48.5% (inactive) | 30.3% (inactive) and 18.7% (inactive) | 31.8% (inactive) and 30.2% (inactive) | 26.6% (inactive) and 29.7% (inactive) | 51.3% (inactive) and 45.6% (inactive) | 36.7% (inactive) and 24.7% (inactive) | 89.2% (inactive) and 73% (inactive)
3 | Cc1ccc(S(=O)(=O)Nc2ccc3cc([N+](=O)[O-])ccc3c2[N+](=O)[O-])cc1 | 90.9% (inactive) and 106% (inactive) | 81.8% (inactive) and 29% (inactive) | 62.6% (inactive) and 90.9% (inactive) | 98.8% (inactive) and 95.1% (inactive) | 93.2% (inactive) and 102% (inactive) | 81.8% (inactive) and 94.8% (inactive) | 38.9% (inactive) and 53.1% (inactive) | 89.8% (inactive) and 111% (inactive) | 82.3% (inactive) and 97% (inactive) | 95.5% (inactive) and 95% (inactive) | 71% (inactive) and 94.2% (inactive) | 93.3% (inactive) and 114% (inactive) | 80% (inactive) and 106% (inactive) | 85.6% (inactive) and 96.2% (inactive) | 82.1% (inactive) and 88.2% (inactive) | 71.7% (inactive) and 73.4% (inactive) | 86.1% (inactive) | 44% (inactive) and 69.1% (inactive) | 82% (inactive) and 97.3% (inactive) | 89.7% (inactive) and 115% (inactive)
4 | S=C(S)N1CCCC1 | 105% (inactive) and 128% (inactive) | 39.6% (inactive) and 76.5% (inactive) | 96.1% (inactive) and 99.7% (inactive) | 92.3% (inactive) and 125% (inactive) | 112% (inactive) and 125% (inactive) | 97% (inactive) and 116% (inactive) | 112% (inactive) and 103% (inactive) | 110% (inactive) and 128% (inactive) | 96.5% (inactive) and 92.6% (inactive) | 93.8% (inactive) and 101% (inactive) | 107% (inactive) | 76.7% (inactive) and 22.4% (inactive) | 113% (inactive) and 89% (inactive) | 99.1% (inactive) and 100% (inactive) | 85.1% (inactive) and 49% (inactive) | 84.7% (inactive) and 82.8% (inactive) | 79.7% (inactive) and 67.8% (inactive) | 90.9% (inactive) and 105% (inactive) | 108% (inactive) and 90.2% (inactive) | 95.1% (inactive) and 107% (inactive)
